Hits are enriched below; roughly 3.3% of the tested compounds scored in any of these assays.
Vaccinia mCherry = vaccinia inhibition (mCherry reporter). Vaccinia virus mCherry reporter infection, fluorescence. Potency, µM (top dose mostly 36.5 µM), most hits filed as inhibitors. 310,000 compounds, 0.63% hits. AID 720579; calls by dose curve; tested in A549 cells; further: nearly all actives have a fitted effect of over 35% in size
HCV inh = HCV inhibition; Huh7.5.1 HCVcc-Cre infection, luciferase reporter, 44 h; Potency, µM (series often up to 41.8 µM), actives largely listed as inhibitors; 340,000 compounds, 3.4% hits; AID 651820; active means well fitted inhibition curve with a large enough effect; inconclusive means small, poorly fitted or top-dose-only effect, or another doubt; inactive means no such curve, though single readings can be large or run the other way
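Antiviral activity was scored by luciferase reporter output from cells infected with HCVcc-Cre (~0.5 moi) in presence of compound, 44 h infection period, cells seeded 1,000/well 4 h prior.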
Vaccinia Venus = vaccinia inhibition (Venus reporter); Potency, µM (top dose mostly 36.5 µM), hits mostly inhibitors; 330,000 compounds, 0.46% hits; Vaccinia virus Venus reporter expression, fluorescence; calls by dose curve; tested in A549 cells; further: nearly all actives have a fitted effect of over 30% in size
A number is an active result; n = inactive; u = inconclusive; x = no result shown; [ ] = dose if it differs, or a comment.

SMILES | Vaccinia mCherry | HCV inh | Vaccinia Venus
COc1ccc(S(=O)(=O)N2CCOCC2)cc1NC(=O)CN1CCCC1 | n | n | n
C[n+]1ccc(/C=C/c2ccc([N+](C)(C)C)cc2)c2ccccc21 | n | x | n
CC(=Nc1cccc(C)c1)c1sc2ccccc2c1O | n | u | n
Cc1ccc(C(=O)/C=C/C(=O)O)cc1 | n | n | n
Cc1cccc(NC(=O)CCc2ccc(N3C(N)=NC(N)=NC3(C)C)cc2)c1 | 5.62µM | x | u
CC(NC(=O)c1cc(F)ccc1F)c1nnc2n1CCN(Cc1cccs1)CC2 (stereo not drawn) | n | x | n
CCN1CCN(CCCNC(=O)c2ccc3c(c2)NC(=O)c2ccccc2S3)CC1 | n | 10µM | n
CCCCCn1ccc(=N)cc1 | x | 6.31µM | u
Cc1ccc(S(=O)(=O)NCc2ccncc2)cc1C | n | 2.24µM | n
O=C(Nc1nc2ccccc2n1CCN1CCOCC1)c1ccc(Cn2cc([N+](=O)[O-])cn2)o1 | n | n | n
CCOc1ccc(-c2nc(CNC(=O)Nc3ccccc3)c(C)o2)cc1 | n | x | n
O=S(=O)(c1ccc(NC(=S)N/N=C/c2ccc(Oc3ccccc3)cc2)cc1)N1CCOCC1 | n | n | n
COc1ccc(-c2nc(CCl)cs2)cc1OC | n | 11.2µM | n
O=C(c1ccc2c(c1)OCO2)N1CCC2(CC1)Oc1ccc(Cl)cc1C(=O)C21CC(c2ccccc2)=NO1 (stereo not drawn) | n | n | n
COc1ccc2[nH]c3c(c2c1)CCN1C(=O)N([C@@H](C)C(=O)NCc2c(F)cccc2Cl)C(=O)[C@]31C | n | u | n
Cc1cc(OC(=O)c2ccccc2Br)c([N+](=O)[O-])c(=O)[nH]1 | n | n | n
CCOc1nc(Nc2ccc([N+](=O)[O-])cc2)nc(NC(C)(C)C)n1 | n | u | n
CCN1C(=S)N[C@@H](CCc2ccccc2)C(C(=O)OC)=C1C | n | n | n
CCN(CC1CCCN(CCc2cccc(OC)c2)C1)C(=O)c1ccc(COC)o1 (stereo not drawn) | n | n | n
Cc1noc(C)c1NC(=O)N(C)C[C@@H]1Oc2ccc(NS(=O)(=O)c3c(C)noc3C)cc2C(=O)N([C@H](C)CO)C[C@H]1C | n | 3.16µM | n
O=C(Nc1ccc(NC(=S)NC(=O)c2ccccc2Cl)cc1)c1cccc(Cl)c1 | x | 25.1µM | n
COc1ccc(C)cc1NC(=O)COC(=O)c1c(C)nn(-c2ccccc2)c1C | x | 13µM | x
CNC(=O)CSc1ncnc2c1cnn2-c1ccccc1 | n | n | n
CN(C)/C=N/c1nc2c(ncn2C2CC(O)C(CO)O2)c(=O)[nH]1 (stereo not drawn) | n | x | n
CCN(CC)c1cc2c(cc1F)c(=O)c(S(=O)(=O)c1cc(C)ccc1C)cn2Cc1ccccc1 | n | x | n
SMILES | Vaccinia mCherry | HCV inh | Vaccinia Venus
COc1ccc(C2C(=O)N(C3CCC(C)CC3)CC(=O)N2Cc2ccccc2Cl)cc1OC (stereo not drawn) | n | x | n
COc1cccc(-c2ccc(O)c(CNC(c3ccccc3)c3ccc(Cl)cc3)c2)n1 (stereo not drawn) | n | x | n
CC(NC(=O)C1CCN(C(=O)c2ccc(-n3ccc4ccccc43)s2)CC1)c1ccccc1 (stereo not drawn) | n | x | n
COc1ccc(C(CC(=O)O)c2ccc3c(c2)OCO3)cc1 (stereo not drawn) | n | n | n
Oc1ccc(Nc2ncnc3scc(-c4ccccc4)c23)cc1 | n | 8.9µM | n
Cc1ccc(-n2nnnc2SCC(=O)Nc2ccccc2N2CCCCC2)cc1C | x | 10µM | u
Cc1[nH]c2ccccc2c(=O)c1C(=O)/C=C/c1ccccc1 | 3.2µM | 11µM | u
Cc1c(S(=O)(=O)NC2CCCCC2)c(=O)n(C)c(=O)n1C | n | n | n
CSc1cc(-c2ccccc2)n(C)c(=O)c1C#N | u | 10µM | n
COc1ccc(CN2CCCC(n3cc(C(=O)N4CCCCC4)nn3)C2)cc1OC (stereo not drawn) | n | x | n
COc1ccc(-n2c(CCNC(=O)c3ccccc3C(F)(F)F)nnc2SC)cc1 | n | x | n
O=C(OCc1ccc(Br)cc1)c1cc([N+](=O)[O-])ccc1N1CCOCC1 | n | x | u
CCN(CC)S(=O)(=O)c1cccc(C(=O)N/N=C/c2ccc(O)c(O)c2O)c1 | n | n | n
COc1ccc(NC(=O)c2cc([N+](=O)[O-])ccc2O)cc1 | 6.3µM | u | u
CCCC(=O)Nc1cccc(NC(=O)c2ccc3c(c2)OCCO3)c1 | n | u | n
Cc1ccc([C@H]2N[C@]3(CCCN(Cc4ccc(C(F)(F)F)cc4)C3=O)[C@H]3C(=O)N(C)C(=O)[C@@H]23)cc1 | n | x | n
Cc1ccc(CN2CCc3nnc(C(C)NC(=O)c4cc(F)ccc4F)n3CC2)o1 (stereo not drawn) | n | x | n
COc1cc(OC)c(C2=NOC(C(=O)N3CCCc4ccccc43)C2)cc1Cl (stereo not drawn) | x | 5.6µM | x
CCCCn1nc(NC(=O)CC(C)C)c2cc3cc(OC)ccc3nc21 | n | u | n
Cc1ccccc1-n1c(SCc2ccccn2)nc2n[nH]c(C)c2c1=N | x | 11.2µM | u
CCOc1ccc(CNC(=O)C(=O)c2cn(CC(=O)N3CCOCC3)c3ccccc23)cc1OC | n | n | n
O=[N+]([O-])c1ccccc1/C=C1\C=Cc2ccccc21 | n | x | n
COc1ccc(NC(=O)C(C)n2nnc3sc(-c4ccccc4)cc3c2=O)cc1Cl (stereo not drawn) | n | x | n
O=C(CCNS(=O)(=O)c1ccc2c(c1)CCN2C(=O)C1CC1)N1CCN(c2cccc(Cl)c2)CC1 | n | x | n
O=C(NC1c2ccccc2-c2ccccc21)N1CCCCC1 | 7.1µM | n | u
SMILES | Vaccinia mCherry | HCV inh | Vaccinia Venus
O=C1C[C@H]2C=CCc3cccc(c32)CN1Cc1ccc(Br)cc1 | n | x | n
C=C1CCC[C@]2(C)C[C@H]3OC(=O)C(CN(C)CC(OC)OC)[C@H]3CC12 (stereo partly drawn) | 0.891µM | n | u
Cc1ccccc1-n1ncc2c(SCC(=O)NCc3cccs3)ncnc21 | n | 22.4µM | u
Cc1ccc(N(Cc2ccccc2)C(=O)CN2C(=O)NC3(CCCC3)C2=O)cc1 | x | n | x
CCC(C)SCC(=O)Nc1ccc(S(=O)(=O)N2CCOCC2)cc1OC (stereo not drawn) | n | 11µM | n
CCC(=O)Nc1ccnc(-c2cccnc2)n1 | x | n | x
Cn1c(=O)c2c(nc(N3CCOCC3)n2Cc2cccc(Br)c2)n(C)c1=O | n | x | n
O=C(NCCn1cc(SCc2ccccc2)c2ccccc21)c1ccccc1F | n | 11µM | n
O=C(/C=C/c1cccs1)Nc1ccc(N2CCOCC2)c(S(=O)(=O)Nc2cc(Cl)ccc2Cl)c1 | n | u | n
O=C(NCC1CCCO1)C(c1ccco1)N(Cc1ccc(F)cc1)C(=O)CN1C(=O)c2ccccc2S1(=O)=O (stereo not drawn) | n | n | n
CS(=O)(=O)N(Cc1ccccc1)c1ccc(C(=O)N2CCN(c3cccc(Cl)c3)CC2)cc1 | x | 8.9µM | x
COc1ccc(N2CCN(C(=O)CCCCCn3c(=S)[nH]c4cc5c(cc4c3=O)OCO5)CC2)cc1 | x | n | x
COc1cc(OC)c(OC)cc1C#N | n | n | n
C[C@@H](C(=O)NCc1c(F)cccc1Cl)N1C(=O)N2CCc3c([nH]c4ccccc34)[C@@]2(C)C1=O | n | 11µM | n
CCC(=O)Nc1cccc(NC(=S)NC(=O)c2ccccc2Cl)c1 | x | n | u
CCOCCn1c(C)c(C(=O)OCC)c2cc(O)c3ccccc3c21 | n | n | n
